Here are results for 37 molecules from the supplement of paper PMC9694430.

This assay deals with LOC_OS01G63280-cb003. Briefly: thermal shift delta Tm vs DMSO control; higher = stronger stabilization (binding). The settings on record: 12.5 µM; protein concentration 2 µM. In a few lines: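 Compounds dissolved in DMSO were added to purified rice kinase domain constructs, which had been expressed in E. coli, for differential scanning fluorimetry. Each well held 19.5 μl of 2 μM kinase in 100 mM potassium phosphate pH 7.5, 150 mM NaCl, 10% glycerol and 5 × SYPRO Orange. Fluorescence was followed from 25°C to 95°C at a rate of 0.05°C/s. Shifts in Boltzmann-fitted melting temperature are triplicate means relative to DMSO-only protein.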
`Oc1c2ccccc2c2c3c(cccc13)N=N2`: the “thermal shift delta Tm” value was found to be 2.18 °C. Then `CSc1cccc(Nc2ncc3cc(-c4c(Cl)cccc4Cl)c(=O)n(C)c3n2)c1`, with 0.6 °C. The result for `COc1cc(Nc2ncc(F)c(Nc3ccc4c(n3)NC(=O)C(C)(C)O4)n2)cc(OC)c1OC` [R406 (free base)] reads 0.7 °C; that for `Cc1cn(-c2cc(NC(=O)c3ccc(C)c(Nc4nccc(-c5cnccn5)n4)c3)cc(C(F)(F)F)c2)cn1` [Radotinib], 0.63 °C; that for `CN1CCN(Cc2ccc(-c3cnc4[nH]cc(-c5ccc6[nH]ccc6c5)c4c3)cc2)CC1`, 7.33 °C. Turning to `CONC(=O)c1ccccc1Nc1cc(Nc2cc(C)nn2C(C)C)ncc1Cl`, the “thermal shift delta Tm” value was determined as 0.5 °C. Turning to `CNC(=O)c1cc(Oc2ccc(NC(=O)Nc3ccc(Cl)c(C(F)(F)F)c3)c(F)c2)ccn1` [Regorafenib (BAY 73-4506)], the “thermal shift delta Tm” value came to 1.71 °C.

Turning to `c1cc(-c2cnn3cc(-c4ccc(OCCN5CCCCC5)cc4)cnc23)ccn1` [Dorsomorphin 2HCl], the “thermal shift delta Tm” value is 1.5 °C. For `CCCCCCCCCC(=O)CC(O)S(=O)(=O)O` (configuration not stated) [Sodium Houttuyfonate], the “thermal shift delta Tm” value was 0.07 °C. As for `CC(C)[C@H](CO)Nc1nc(Nc2cccc(Cl)c2)c2ncn(C(C)C)c2n1` [Purvalanol A], the “thermal shift delta Tm” value turned out to be 0.46 °C. The result for `COc1ccc(Cl)c(Nc2nc3ccccc3nc2NS(=O)(=O)c2cccc(NC(=O)C(C)(C)N)c2)c1` [Pilaralisib (XL147)] reads 2.27 °C. As to `CC(C)Oc1ccc(-c2nn([C@@H](C)c3oc4ccc(F)cc4c(=O)c3-c3cccc(F)c3)c3ncnc(N)c23)cc1F`, the “thermal shift delta Tm” value was found to be 0.47 °C. The result for `O=C(/C=C/c1ccc2ccccc2n1)c1ccncc1` reads 1.12 °C; that for `CC(C)(O)CC(=O)NCCn1ccc2ncnc(Nc3ccc(Oc4cccc(C(F)(F)F)c4)c(Cl)c3)c21`, 1.26 °C; that for `CCOC(=O)c1cnc2ccc(-c3cncc(NS(=O)(=O)c4ccccc4)c3)cn12`, 0.47 °C. Turning to `N#Cc1c(NC(=O)c2cccc3ccccc23)sc2c1CCCC2` [JNK Inhibitor IX], the “thermal shift delta Tm” value was -0.18 °C.

On to `CN(C)Cc1cccc(N=C(c2ccccc2)c2c(O)[nH]c3cc(C(=O)N(C)C)ccc23)c1`, for which the “thermal shift delta Tm” value was 0.74 °C. The result for `O=c1c(-c2ccc(O)cc2)coc2cc(O)cc(O)c12` [Genistein] reads 0.16 °C; that for `CCn1c2ccccc2c2cc(Nc3ccnc(NCCCN4CCOCC4)n3)ccc21`, 0.29 °C. The result for `N#CC(=C(/N)Sc1ccccc1N)/C(C#N)=C(\N)Sc1ccccc1N` reads 2.36 °C; that for `CCN(CC)CCCC(C)Nc1nc(C)cc(Nc2ccc3nc(C)cc(N)c3c2)n1` (configuration not stated), 0.28 °C.

As for `c1cn2cc(-c3ccc4cn[nH]c4c3)nc(Nc3ccc(N4CCOCC4)cc3)c2n1` [Entospletinib (GS-9973)], the “thermal shift delta Tm” value worked out at 2 °C. For the molecule `C[C@H]1CNC(=O)c2cnn3ccc(nc23)N[C@H](C)c2cc(F)ccc2O1`, the “thermal shift delta Tm” value is 2 °C. Then `CC(C)c1cnn2c(NCc3ccccc3)cc(NCCCCCCN)nc12`, with 0.24 °C; and `C=CC(=O)Nc1cccc(Nc2nc(Nc3ccc(NC4CN(CCF)C4)cc3OC)ncc2C(F)(F)F)c1`, with 0.2 °C; and `CNC(=O)CN1CCC(Oc2cc3c(Nc4cccc(Cl)c4F)ncnc3cc2OC)CC1` [Sapitinib (AZD8931)], with 0.07 °C.

`C=CC(=O)Nc1cccc(Nc2nc(Nc3ccc(N4CCN(C(C)=O)CC4)cc3OC)ncc2C(F)(F)F)c1` [Rociletinib (CO-1686, AVL-301)]: the “thermal shift delta Tm” value is -0.27 °C.

`O=C(c1ccc(/C=C/c2n[nH]c3ccccc23)cc1)N1CCNCC1`: the “thermal shift delta Tm” value turned out to be 0.98 °C. Take `Cc1ccc(NC(=O)c2ccc(CN3CCN(C)CC3)cc2)cc1Nc1nc(-c2cccnc2)cs1` [Masitinib (AB1010)]: the “thermal shift delta Tm” value was found to be 0.19 °C. Consider `N#Cc1c(O)c2c(-c3ccc(-c4ccccc4O)cc3)csc2[nH]c1=O`, for which the “thermal shift delta Tm” value is 0.82 °C.

As to `CN1CC[C@H](c2c(O)cc(O)c3c(=O)cc(-c4ccccc4Cl)oc23)[C@H](O)C1` [Flavopiridol (Alvocidib)], the “thermal shift delta Tm” value was 0.37 °C. For the molecule `Cc1cnc(Nc2ccc(OCCN3CCCC3)cc2)nc1Nc1cccc(S(=O)(=O)NC(C)(C)C)c1`, the “thermal shift delta Tm” value was 0.21 °C. For `C[C@@H](Oc1ccc2[nH]nc(/C=C/c3cnn(CCO)c3)c2c1)c1c(Cl)cncc1Cl`, the “thermal shift delta Tm” value amounted to 7.65 °C.

On to `Nc1cccc(-c2cc3c(Oc4cccc(O)c4)ncnc3[nH]2)c1`, for which the “thermal shift delta Tm” value turned out to be 2.09 °C.

For the molecule `CN1CCC(COc2cnc(-c3cccc(Cn4nc(-c5cccc(C#N)c5)ccc4=O)c3)nc2)CC1`, the “thermal shift delta Tm” value was -0.13 °C. On to `C[C@H](Nc1ncnc2nc[nH]c12)c1cc2cccc(Cl)c2c(=O)n1-c1ccccc1` [Duvelisib (IPI-145, INK1197)], for which the “thermal shift delta Tm” value amounted to 0.2 °C. For the molecule `CCCCNc1ncc(C(=O)NCc2ccc(-n3ccnc3)cc2)c(NC2CCC(O)CC2)n1` (configuration not stated), the “thermal shift delta Tm” value was 0.72 °C.
